The source of these data is PubChem BioAssay AID651815 (National Center for Advancing Translational Sciences (NCATS), 2012).

Several values for one entry are separate records, joined by “and”; a condition that tells them apart may be missing. Equal entries are not always repeated. The campaign covered roughly 2,100 compounds. About 1,100 (52%) were called active. Another 29% or so got no clear call; they are omitted. So high a share suggests a set chosen from earlier hits. The list shows a part of the results. Unmarked numbers belong to inactive results. The call rests on the fitted dose curve; in most records, active means well fitted inhibition curve with a large enough effect; inconclusive means small, poorly fitted or top-dose-only effect; inactive means no such curve, though single readings can be large or run the other way.
On the % scale 0 is the no-effect control and ±100 the full control effect; potency means the concentration at half of the fitted maximal effect.

Sequence of DNA dC->dU-editing enzyme APOBEC-3F (Homo sapiens) (Q8IUX4 whole entry, looked up): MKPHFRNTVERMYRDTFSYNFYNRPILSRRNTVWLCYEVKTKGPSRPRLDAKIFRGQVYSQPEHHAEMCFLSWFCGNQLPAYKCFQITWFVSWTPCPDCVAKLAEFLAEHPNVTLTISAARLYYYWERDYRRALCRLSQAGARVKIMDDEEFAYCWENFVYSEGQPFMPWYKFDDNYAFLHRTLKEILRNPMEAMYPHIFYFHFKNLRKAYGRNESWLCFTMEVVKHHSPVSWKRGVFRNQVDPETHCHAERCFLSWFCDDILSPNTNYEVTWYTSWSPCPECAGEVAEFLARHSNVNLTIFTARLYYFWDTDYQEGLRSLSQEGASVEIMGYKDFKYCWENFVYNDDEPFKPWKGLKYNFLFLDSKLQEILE

The experiment concerns the target DNA dC->dU-editing enzyme APOBEC-3F (Homo sapiens) (UniProt Q8IUX4). In words: qHTS for inhibitors of Vif-A3F interactions: Cherry picks counterscreen. Further: nearly all actives have a fitted effect of over 65% in size. Conditions: HeLa A3F-eYFP/Vif cells, eYFP fluorescence, 24 h; series mostly up to 46.1 µM; activity, negative = inhibitor: at the top concentration. Summed up: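 HeLa cells stably expressing A3F-eYFP and Vif, cultured overnight, then treated 24 h at 37 degrees C with compounds at several concentrations; yellow fluorescence (488 nm Ex/500-530 nm Em) imaged on Acumen; MG132 positive control.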
Background: qHTS replaces the single test concentration by a dilution series.
Take `Cc1noc(C)c1COc1ccc(C(=O)NNC(=O)c2ccccc2F)cc1`: the Potency is 9.94 µM (active). On the same count and under the same terms, as for `CCOc1cc(/C=C2\CN(C)C/C(=C\c3ccc(O)c(OCC)c3)C2=O)ccc1O`, the figure is 2.5 µM (active). For `Cc1cc(C)cc(Oc2nc(C(F)(F)F)nc3ccccc23)c1`, the Potency was 11.2 µM (active). With `CCN(CC(=O)NCc1ccc(F)cc1)C(=O)/C=C/c1ccc(OC)c(S(=O)(=O)NC(C)C)c1`, the Potency was 4.98 µM (active). For the compound `COc1cc(C(=O)c2ccc3c(c2)OCO3)cc(OC)c1OC`, the Potency is 7.04 µM (active). Turning to `O=C(/C=C/c1ccco1)N1CCc2ccccc21`, the “activity, negative = inhibitor” value was -25.8%. With `CN(C)c1ccc(/C=C/c2ccnc3ccc(Br)cc23)cc1`, the Potency was 4.61 µM (active). For `COc1ccc(S(=O)(=O)Nc2cccc(-c3ccc4nncn4n3)c2)cc1F`, the Potency is 1.98 µM (active).

`CC(NC(=O)/C(C#N)=C/c1ccc([N+](=O)[O-])o1)c1ccccc1` (stereo not given): the Potency is 18.4 µM (active). Still for that read-out and setting: as for `CN1CCN(c2ccc([N+](=O)[O-])cc2C(=O)c2ccc(Br)cc2)CC1`, the figure is 4.98 µM (active).

In the case of `CN1/C(=C\C=C(C#N)C#N)C(C)(C)c2ccccc21`, the Potency was 16.4 µM (active). The same measure, in the same setting: as for `CN(C)c1ccc(/C=C/c2ccnc3ccc(N)cc23)cc1`, the figure is 23.1 µM (active); as for `O=C(N/N=C/c1ccc2c(c1)OCO2)c1cc(-c2ccncc2)nc2ccccc12`, 6.27 µM (active); as for `Cc1ccc(O)c(NC(=O)c2cc(-c3ccccc3O)no2)c1`, 20.6 µM (active). For the compound `CCN(CC)c1ccc(/C=C/c2cc(-c3ccccc3)c3ccccc3n2)cc1`, the Potency was 7.04 µM (active). `CCOC(=O)c1cnc(-n2nc(C)cc2C)nc1NNc1cc(C)nc(-c2ccccc2)n1`: the “activity, negative = inhibitor” value is 2.69%. In the case of `COc1cc(N2CCCC2)c(OC)cc1/C=C(/C#N)c1ccc(Br)cc1`, the Potency is 2.06 µM (active). As to `COc1cc(/C=C/C(=O)c2ccc3c(c2)OCCO3)cc(Br)c1OCC(=O)N(C)C`, the Potency was 14 µM (active). Consider `N#C/C(=C/c1ccc(N2CCOCC2)o1)c1ccc(Cl)cc1`, for which the Potency was 4.61 µM (active). Consider `C[n+]1ccc(/C=C/c2c[nH]c3ccc(F)cc23)cc1`, for which the Potency was 8.2 µM (active). On the same count and under the same terms, as for `COc1ccccc1NS(=O)(=O)c1cc([N+](=O)[O-])ccc1N/N=C/c1sc(N2CCOCC2)nc1-c1ccccc1`, the figure is 1.46 µM (active); as for `COC(=O)c1sc2cc([N+](=O)[O-])cc(SCC(C)C)c2c1N`, 11.6 µM (active). For the compound `COC(=O)C1C2CC3c4[nH]c5cc(OC)ccc5c4CCN3CC2CC(OC(=O)CC(C)=O)C1OC` (stereo not given), the Potency is 18.4 µM (active). Consider `O=C(NC(=S)Nc1ccc(N2CCCCC2)c(Cl)c1)c1ccc2c(c1)OCCO2`, for which the “activity, negative = inhibitor” value was -28.4%. Consider `Nc1c(C(=O)C2CC2)sc2nc(-c3cccs3)cc(C(F)(F)F)c12`, for which the Potency is 1.16 µM (active). For the compound `Cc1ccc(CNc2nc3ccc(Cl)cc3n3nnnc23)cc1`, the Potency was 11.6 µM (active). For `Fc1ccc(CNc2nc3ccc(Cl)cc3n3nnnc23)cc1`, the Potency is 6.51 µM (active). Take `Nc1nc2n[nH]nc2c(=O)[nH]1`: the Potency was 9.2 µM (active) and 3.96 µM (active). `CCCSc1nnc(N2C(=O)C(O)=C(C(=O)c3ccco3)C2c2ccccc2F)s1` (stereo not given): the “activity, negative = inhibitor” value is 0.34%. On to `CC(=O)Oc1ccc(N2C(=O)c3cccc4c([N+](=O)[O-])ccc(c34)C2=O)cc1`, for which the “activity, negative = inhibitor” value is 22.2%. Still for that read-out and setting: as for `Cc1ccc2oc(/N=C(\N)NC(=O)C(C)(C)C)nc2c1`, the figure is 0.425%. Take `O=C(NCCN1C(=O)S/C(=C\c2ccc(OC(F)F)cc2)C1=O)c1cnccn1`: the Potency is 7.04 µM (active). With `O=C1NC(c2ccccc2Br)=N/C1=C\c1ccco1`, the “activity, negative = inhibitor” value was -3.88%. For `Cc1[nH]c2ccccc2c1/C=C/c1ccc2ccccc2n1`, the Potency was 18.4 µM (active). On to `CC(C)Cn1c(N)c(C(=O)COC(=O)c2ccc([N+](=O)[O-])o2)c(=O)n(C)c1=O`, for which the “activity, negative = inhibitor” value was -5.06% [at 36.9 µM]. On to `CCOc1ccccc1Nc1nnc(-c2cc3cc(Cl)ccc3oc2=O)s1`, for which the Potency is 5.17 µM (active). Same read-out and setting: the figure for `C=CCN1C=CC(=CC=C(C#N)C#N)C=C1` is 17.7 µM (active); for `CCN1CCN(c2c(/C=C3\SC(=S)N(Cc4ccco4)C3=O)c(C)c(C#N)c(=O)n2C)CC1` it is 14.6 µM (active).

As for `C(=C\c1c[nH]c2ccccc12)/c1nccc2ccccc12`, the Potency is 18.4 µM (active). Regarding `N#C/C(=C\c1ccc(N2CCOCC2)o1)C(=O)NCCc1ccccc1`, the “activity, negative = inhibitor” value was 39.2%.

Consider `COc1ccc(-c2cnc3c(NC=O)cc(-c4ccccc4)cn23)cc1OC`, for which the Potency was 1.77 µM (active). For `COc1ccc2c(c1)/C(=C/c1cc(OC)c(OC)c(OC)c1)C(=O)N2`, the Potency was 2.23 µM (active).

On to `COc1ccc(NC2=CC(=O)CC(c3ccccc3)C2)c(OC)c1` (stereo not given), for which the Potency was 5.59 µM (active).

For the compound `CCCCCCc1cc2cc(-c3nnc(-c4ccccc4)o3)c(=O)oc2cc1O`, the Potency was 3.53 µM (active). On to `O=C(CSc1ccccc1)Nc1nc2ccccc2[nH]1`, for which the Potency was 8.86 µM (active).

In the case of `O=C(/C=C/c1ccncc1)c1cc(Cl)ccc1O`, the “activity, negative = inhibitor” value was -16.9%.

As for `Cc1ccc(C)c2nc3sc(C(=O)N4CCOCC4)c(N)c3cc12`, the Potency is 15.8 µM (active). As for `CCN1CCc2c(sc(-n3cccc3)c2C(C)NC(=O)Nc2ccc(C(=O)OC)cc2)C1` (stereo not given), the “activity, negative = inhibitor” value is 8.59%. On the same count and under the same terms, the figure for `O=C(O)Cc1sc(NC2CCCCC2)nc1-c1ccc(Cl)cc1` is -13.1%. For the compound `O=C(O)c1ccccc1/C=N/Nc1ccc(S(=O)(=O)N2CCOCC2)cc1[N+](=O)[O-]`, the “activity, negative = inhibitor” value is -5.64% [at 36.9 µM].

As to `Nc1c(C(=O)Nc2ccc(F)cc2)sc2nc(-c3cccs3)cc(C(F)(F)F)c12`, the Potency is 2.91 µM (active). For the compound `CCCC(=O)NC(c1ccc(OC)cc1)c1ccc2cccnc2c1O` (stereo not given), the “activity, negative = inhibitor” value is -1.01%. With `Cn1cccc1/C=C1\CC(C(C)(C)C)C/C(=C\c2cccn2C)C1=O` (stereo not given), the Potency is 1.3 µM (active).

Consider `C[C@@H]1O[C@@H](O[C@@H]2C(=O)c3c(O)cc(O)cc3O[C@H]2c2ccc(O)c(O)c2)[C@H](O)[C@H](O)[C@H]1O`, for which the “activity, negative = inhibitor” value is 4.26% [at 36.9 µM]. On to `COc1cc(C(=O)NCC(=O)N2CCN(S(=O)(=O)c3cc(C)ccc3C)CC2)cc(OC)c1OC`, for which the Potency was 3.96 µM (active). Take `COc1ccc(N=Cc2oc3ccc4ccccc4c3c2O)cc1`: the Potency was 9.2 µM (active). `O=C(NC(=S)Nc1ccccc1N1CCCCC1)c1ccccc1`: the “activity, negative = inhibitor” value is -14.4%. As to `O=[N+]([O-])c1ccc(Oc2cccc3cccnc23)c([N+](=O)[O-])c1`, the Potency is 14 µM (active). For the compound `CCN(CC)c1ccc(C=NNc2ccc([N+](=O)[O-])cn2)cc1`, the Potency was 10.3 µM (active).

As to `COc1ccc(NC(=O)c2ccc3c(c2)c(C)c(C)n3Cc2ccc(F)cc2)cc1`, the Potency was 4.61 µM (active). Same read-out and setting: as for `N#C/C(=C/c1ccc(N2CCCCC2)o1)c1cccc(F)c1`, the figure is 4.11 µM (active); as for `CC[n+]1c(/C=C/Nc2ccccc2)oc2ccccc21`, 18.4 µM (active); as for `COc1ccc(OC)c(/C=C/c2nc3ccccc3[nH]c2=O)c1`, 5.8 µM (active). Regarding `CC1(C(=O)NCc2ccccc2)Cc2c(-c3ccc(C(N)=O)cc3)ccnc2O1` (stereo not given), the Potency was 7.9 µM (active). On to `C=CCOc1c(Cl)cc(C(=S)N2CCCC2)cc1OCC`, for which the Potency is 14 µM (active). Still for that read-out and setting: as for `COc1ccc(-n2c(O)c(/C=N/NS(=O)(=O)c3cccc([N+](=O)[O-])c3)c3ccccc3c2=O)cc1OC`, the figure is 14 µM (active). Consider `CSc1ccccc1NC(=O)COC(=O)/C=C/c1ccco1`, for which the “activity, negative = inhibitor” value was 4.47%. With `CCOC(=O)CSC1=C(C#N)C(c2ccc(C)s2)CC(=O)N1` (stereo not given), the Potency was 1.98 µM (active). Same read-out and setting: the figure for `C[n+]1cc(C(=O)N2CCCCC2)ccc1/C=C/c1c[nH]c2ccccc12` is 11.2 µM (active).

In the case of `CCn1c(CNC(=O)C23CC4CC(CC(C4)C2)C3)nnc1SCC(=O)Nc1ccc(OC)cc1`, the “activity, negative = inhibitor” value is 0.0525%. Take `CCOc1cc(/C=C2/SC(=S)N(CC3CCCO3)C2=O)ccc1O` (stereo not given): the Potency is 14.6 µM (active). Take `S=C(NN=Cc1ccccn1)Nc1ccccn1`: the “activity, negative = inhibitor” value is 13.5%. On to `COc1cc(C(=O)Nc2ccc3ccccc3c2)cc(OC)c1OC`, for which the Potency was 3.14 µM (active). As for `C/C(CCC(C)C)=N\NC(=S)NCc1ccccc1`, the “activity, negative = inhibitor” value was 0.97%. Regarding `CCOc1cccc(-n2nnnc2-c2ccc(OC)cc2)c1`, the Potency was 4.44 µM (active). On to `Cc1c(C(=O)C(=O)N2CC=C(c3ccccc3)CC2)c2ccccc2n1C`, for which the Potency was 2.5 µM (active). Take `C/C(=N/NC(N)=S)c1ccc(Br)s1`: the “activity, negative = inhibitor” value is 6.46%.

Consider `Cc1onc(-c2c(F)cccc2Cl)c1C(=O)O/N=C(\N)c1ccc([N+](=O)[O-])o1`, for which the “activity, negative = inhibitor” value is -16.6% [at 36.9 µM]. Turning to `CN1/C(=C/C=C(C#N)C#N)C(C)(C)c2ccccc21`, the Potency was 2.91 µM (active). With `O=C(OCCC12CC3CC(CC(C3)C1)C2)c1ccc(NCc2cc(O)ccc2O)cc1`, the Potency was 15.8 µM (active). Take `Cc1ccc(NC(=S)N=Nc2c(O)n(C)c3ccc(S(=O)(=O)N4CCOCC4)cc23)cc1`: the “activity, negative = inhibitor” value was 7.68%. With `Cc1cccc2cc(C#N)c(SCC(=O)N3CC(=O)Nc4ccccc43)nc12`, the Potency was 7.9 µM (active). As for `CNc1ccc(/C=C/c2ccnc3ccccc23)cc1`, the Potency is 20.6 µM (active). On the same count and under the same terms, as for `CC(=O)c1cccc(-c2ccnc3c2CC(C(=O)NCc2ccco2)O3)c1` (stereo not given), the figure is 1.98 µM (active). Turning to `Clc1ccc2c(c1)C(C1=NCCN1)c1ccccc1CS2` (stereo not given), the Potency is 3.14 µM (active). As to `COc1cc(CCC(=O)Nc2nnc(C)s2)cc(OC)c1OC`, the Potency is 4.44 µM (active). On the same count and under the same terms, as for `CC(=O)c1cccc(-c2ccnc3c2CC(C(=O)NCC2CC2)O3)c1` (stereo not given), the figure is 14 µM (active); as for `COc1ccccc1OCC(=O)N/N=C/C=C/c1ccc([N+](=O)[O-])o1`, 16.4 µM (active); as for `O=[N+]([O-])c1ccc(N2CCN(Cc3ccccc3)CC2)c2c1no[n+]2[O-]`, 15.8 µM (active). Consider `CC1CC(C)CN(CC(=O)c2c[nH]c3ccccc23)C1` (stereo not given), for which the Potency was 20.6 µM (active). For `Oc1ccc(-c2nc(-c3ccc(O)c(O)c3)cs2)cc1`, the Potency is 1.25 µM (active). As for `N#CC1=C(S)N(c2ccc(F)cc2)C2(CCCCC2)NC1=O`, the “activity, negative = inhibitor” value is 16.2%. As for `COc1ccccc1NC(=O)Cc1ccc(-c2ccccc2)cc1`, the “activity, negative = inhibitor” value was -0.174%.

Consider `CN(C)c1ccc(C=Cc2nccc3ccccc23)cc1`, for which the Potency is 14 µM (active). On to `COc1ccc(OC)c(NC(=O)Cn2c(=O)n(-c3ccc(Cl)cc3)c(=O)c3c(C)c(C)sc32)c1`, for which the Potency was 5.8 µM (active).
